# Bioassay records from PubChem BioAssay.
# BoNT-A LC inh2: blocks Botulinum neurotoxin A light chain protease; multiplex microsphere protease substrate cleavage, flow cytometry; inhibition, % at 10 µM; 0.17% of 360,000 active; AID 588499; also: plate controls were buffer without enzyme for full effect and enzyme alone for no effect
# Bead autofluor: counter-screen for toxin protease inhibitors: compound fluorescence; 3.1% of 360,000 active; AID 624483; compound autofluorescence counterscreen, microsphere flow cytometry; hits give high values; fluorescence intensity (test concentration not listed); in the data active = fluorescence intensity above about 16000; inconclusive = no clear call, values can overlap the other calls
# Anthrax LF inh2: inhibitors of Bacillus anthracis lethal factor protease | multiplex microsphere protease cleavage assay, LF | inhibition, % at 10 µM | 0.12% of 360,000 active | AID 588501; also: plate controls were buffer without enzyme for full effect and enzyme alone for no effect
# Target sequence (P15917 whole entry, looked up): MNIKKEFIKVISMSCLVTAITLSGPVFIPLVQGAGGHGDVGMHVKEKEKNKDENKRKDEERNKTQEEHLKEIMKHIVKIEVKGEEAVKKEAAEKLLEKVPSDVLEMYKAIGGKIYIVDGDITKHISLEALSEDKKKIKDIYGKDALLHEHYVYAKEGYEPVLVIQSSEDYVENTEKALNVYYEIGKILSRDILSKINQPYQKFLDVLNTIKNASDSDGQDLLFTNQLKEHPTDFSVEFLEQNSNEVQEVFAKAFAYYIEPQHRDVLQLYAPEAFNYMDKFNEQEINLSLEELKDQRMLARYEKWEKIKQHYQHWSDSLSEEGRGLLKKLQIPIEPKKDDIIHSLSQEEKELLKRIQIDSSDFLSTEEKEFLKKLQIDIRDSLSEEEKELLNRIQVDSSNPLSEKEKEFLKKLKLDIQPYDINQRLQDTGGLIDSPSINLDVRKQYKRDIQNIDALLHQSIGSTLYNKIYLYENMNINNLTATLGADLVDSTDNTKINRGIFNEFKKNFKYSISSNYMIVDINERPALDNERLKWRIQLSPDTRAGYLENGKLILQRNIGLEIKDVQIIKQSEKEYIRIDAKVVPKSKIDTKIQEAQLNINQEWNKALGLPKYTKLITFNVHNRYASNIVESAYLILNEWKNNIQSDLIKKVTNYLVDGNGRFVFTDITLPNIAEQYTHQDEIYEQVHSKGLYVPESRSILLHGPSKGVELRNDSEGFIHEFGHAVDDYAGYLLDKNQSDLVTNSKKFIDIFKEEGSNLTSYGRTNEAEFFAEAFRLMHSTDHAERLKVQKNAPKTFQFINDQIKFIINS
# Mtb FBA inh: Mtb fructose-bisphosphate aldolase inhibition. 2.3% of 360,000 active. purified M. tuberculosis FBA, fluorescence read-out. P9WQA3. inhibition, % at 1 µM; in the data active = inhibition above about 27%;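 also: 0% = vehicle and 100% = reference inhibitor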
# GDH-TPI inh: inhibits GDH-TPI coupling enzymes, artifact for Mtb FBA screen. GDH-TPI coupled enzyme counterscreen, NADH absorbance. inhibition, % at 4.8 µM. 1.2% of 360,000 active; in the data active = inhibition above about 30%;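 also: 0% = DMSO wells and 100% = wells lacking the enzyme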
# BoNT-F LC inh: inhibitors of Botulinum neurotoxin F light chain protease. inhibition, % at 10 µM. Multiplex microsphere protease cleavage assay, flow cytometry. AID 588497. 0.22% of 360,000 active; in the data active = inhibition above about 35%, passing the limit was not always enough; inconclusive = no clear call, values can overlap the other calls; also: plate controls were buffer without enzyme for full effect and enzyme alone for no effect
# The depositor's hits bear a star; ? = inconclusive; . = no result given. This is a sample that favours compounds with a hit; in the whole collection about 6.6% have one here. Rule as the data show it, unless noted: active = inhibition above about 30%; inconclusive = no clear call, values can overlap the other calls; inactive = below that.
SMILES,BoNT-A LC inh2,Bead autofluor,Anthrax LF inh2,Mtb FBA inh,GDH-TPI inh,BoNT-F LC inh
Nc1nnc(SCC(=O)NC23CC4CC(CC(C4)C2)C3)s1,-1,21047*,-4,1,-8,-1
COc1ccc(-n2nc3cc(C)c(NC(=S)NC(=O)c4ccccc4C)cc3n2)cc1,-1,11776,0,6,9,-5
C[C@H](CO)N1C[C@H](C)[C@@H](CN(C)S(=O)(=O)c2cn(C)cn2)Oc2ccc(NC(=O)C3CCCCC3)cc2C1=O,0,2793,-1,-2,2,3
O=C(NCc1ccco1)Nc1nnc([C@H]2C[C@H](O)[C@@H](CO)O2)s1,0,3534,-2,-3,1,2
CC1(Cc2ccccc2OC(F)(F)F)C(=O)Nc2ccc(-c3ccsc3)cc21 (stereo unspecified),0,4241,-2,-2,3,-3
Cc1ccc(NC(=O)COC(=O)/C=C/c2ccc(Br)o2)cc1S(=O)(=O)N(C)C,-1,4926,-5,5,17,-7
Nc1nnc2cc(Br)ccc2n1,1,2958,-5,-2,10,7
COc1ccc(C)cc1N(CC(=O)N1CCc2ccccc2C1)S(C)(=O)=O,0,4320,-7,-6,-6,-1
O=C(NCC(=O)N1CCN(S(=O)(=O)c2ccccc2)CC1)c1ccc(Br)o1,.,.,.,-2,8,.
COc1ccc(OCC(=O)Nc2ncc3c(n2)CC(C)(C)CC3=O)cc1,?,22939*,-2,4,15,-4
COc1ccc(C=NNc2nc3ccccc3s2)cc1,0,4299,-2,0,23,-6
COc1nc(N)c(S(=O)(=O)c2ccccc2)cc1C#N,?,22871*,0,5,-3,1
COc1ccccc1/C=C/C=N/NC(=O)c1cc(-c2ccco2)[nH]n1,.,.,.,-1,32*,.
C=C1C(=O)C23CCC4C(C)(C(=O)OC)CCCC4(C)C2CCC1(O)C3 (stereo unspecified),0,2989,5,4,9,-4
COCc1cc(C)nc2sc(C(=O)NN)c(-n3cccc3)c12,-1,3924,-6,0,4,1
O=c1ccccn1Cc1c(Cl)cccc1Cl,?,23028*,-1,-3,-1,4
CC(C)NC(=O)Nc1nnc([C@@H]2C[C@H](O)[C@@H](CO)O2)s1,0,3660,2,-1,13,-2
CC(C)CNC(=O)CSc1nc2scc(-c3ccccc3)c2c(=O)[nH]1,1,9348,0,0,-8,6
CCc1nc(-c2ccc(-c3ccc(OC)cc3)nc2OC)no1,1,4716,-5,152*,6,10
CC(C)(C)C(=O)OCc1cn(-c2ccc(Cl)cc2)nn1,?,19456*,-5,-2,-5,0
C=CCn1c(O)c(C(CC)=NCCN2CCOCC2)c(=O)[nH]c1=O,5,19747*,-2,1,4,10
Cc1ccc2c(c1)CCCN2C(=O)c1c(C)noc1C,2,22666*,-6,1,1,3
CCOc1ccccc1NC(=O)c1ccc(S(=O)(=O)N(C)c2ccccc2)cc1,0,3483,-13,-1,4,-8
CCCC(=O)Nc1ccc2c(c1)c1ccccc1n2CC,-1,1957,1,3,9,-9
CC(=O)c1ccc(NC(=O)C2=CC(c3ccco3)=NS(=O)(=O)N2C)cc1,0,6345,-2,2,31*,4
SMILES,BoNT-A LC inh2,Bead autofluor,Anthrax LF inh2,Mtb FBA inh,GDH-TPI inh,BoNT-F LC inh
CNC(=O)COC(=O)c1[nH]c(C)c(C(C)=O)c1C,?,16399*,-2,0,10,-1
Cc1cc(NS(=O)(=O)c2ccc(NC(=O)C(C)Oc3cc(C)c(Cl)c(C)c3)cc2)no1 (stereo unspecified),2,5897,0,2,4,-6
CC(NC(=O)c1cccnc1)c1ccc2c(c1)OCO2 (stereo unspecified),?,16408*,-1,2,17,-2
C/C(=C1\SC(N2CCOCC2)=NC1=O)c1ccccc1,-1,9566,-10,-3,4,-2
COc1cc(CCC(=O)NCc2ccc(S(N)(=O)=O)cc2)cc(OC)c1OC,-3,4200,5,1,3,-16
CC1=CC(C)(C)N(C(=O)c2ccccc2)c2ccccc21,2,23091*,1,2,15,4
CCn1cc(C(=O)N[C@@H](CCSC)C(=O)NCCN2CCOCC2)c(=O)c2cc3c(cc21)OCO3,-1,4271,-3,9,4,0
COc1ccc(Cl)cc1NC(=O)CN(C)C(=O)CCC(=O)c1cc(C)sc1C,.,.,.,4,4,.
COCCN(C(=S)Nc1ccc(C)cc1C)C(C)c1ccco1 (stereo unspecified),0,4985,-6,-5,-4,-1
O=C1CN(C(=O)COC(=O)c2oc3ccccc3c2COc2ccccc2)c2ccccc2N1,-1,22869*,-2,-1,4,-4
CCCCc1nc(C(N)=O)c2[nH]c(=O)n(-c3ccccc3F)c2n1,0,5100,0,136*,5,-2
Cc1cc(S(=O)(=O)NCc2ccccc2)ccc1OCC(=O)N1CCCC1,2,5495,-2,1,9,5
CCC1(C)CN=C(c2ccccc2)NC1 (stereo unspecified),0,3808,7,7,12,-6
Cn1cc(S(=O)(=O)c2ccccc2)n(C)c1=O,0,4052,-4,-1,-4,2
COc1ccc(-c2nn(-c3ccccc3)cc2/C=C2/SC(=S)N(Cc3ccco3)C2=O)c(C)c1,30*,12304,36*,-1,5,37*
O=C(CSCCO)Nc1ccccc1,0,9041,-2,-2,-16,3
Nc1cc2c(cc1C(=O)c1ccc(Cl)cc1)OCCO2,?,22401*,-3,-2,5,-1
Cc1ccsc1C1Nc2ccc3ncccc3c2C2=C1C(=O)CCC2 (stereo unspecified),3,20032*,1,-1,14,0
CC1Cc2ccccc2N1C(=O)COC(=O)c1cccnc1Cl (stereo unspecified),?,16252*,-2,1,6,2
COC(CNC(=O)C1CC(=O)N(CCc2ccccc2)C1)OC (stereo unspecified),-2,20271*,1,2,-5,-2
COCCn1c(=N)c(C(=O)NCc2ccco2)cc2c(=O)n3cc(C)ccc3nc21,1,3302,-3,149*,5,2
COc1ccc2c(c1)c1ncn(CCN3CCNCC3)c(=O)c1n2C,2,22441*,-2,129*,1,2
